The values below come from PubChem BioAssay (NCI).

Where “and” joins values, the source holds several entries; their conditions need not be identical. Identical values can stand only once. Compounds without any hit were thinned out: in the full panel of roughly 83,000, 20% have a hit.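 Single-dose data. Exposure time 48 hours. Values below 10 considered active.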 Calls of active or inactive are those of the source.

In this test the test system is MDA-MB-468 breast. The test can be described thus: NCI-60 one-dose screen, 48 h (100 = growth as untreated, 0 = no growth, -100 = all killed). Particulars: 10 µM unless noted.
As to `CS(=O)(=O)O[C@@H]1C(=O)N(c2cc3c4ccccc4ccc3c3ccccc23)[C@H]1c1ccc(F)cn1`, the growth was 30.4% (inactive).

With `CC1(C)NCCC[C@]2(C)[C@H]3CC=C4[C@@H]5C[C@](C)(COC(=O)c6ccccc6C(=O)O)CC[C@]5(C)CC[C@@]4(C)[C@]3(C)CC[C@@H]12`, the growth was 29.5% (inactive).

As for `COc1ccc(Nc2nn3c(-c4ccccc4)cc(-c4ccccc4)nc3c2C(N)=O)c(OC)c1`, the growth was 43.5% (inactive).

Turning to `OCc1ncc(-c2ccccc2)s1`, the growth was 104% (inactive).

Regarding `Cc1cccc(NC(=O)Cn2cc(CN3CCN(c4ccnc5cc(Cl)ccc45)CC3)nn2)c1`, the growth was 90.2% (inactive).

As for `Cc1cc2cn3c4ccc(O)cc4[nH]c(=O)c3c2cc1C`, the growth was -28.2% (active).

On to `C#CC(O)c1ccccc1` (stereo not given), for which the growth is 110% (inactive).

As for `CN1CCN(/C=C2\CC(C(=O)NCc3ccc(Cl)cc3Cl)NC2=O)CC1` (stereo not given), the growth is 103% (inactive).

Turning to `CC(C)c1nn(-c2ccccc2)c(N2CCCCC2)c1/C=N/NC(N)=S`, the growth was 89.6% (inactive).

Turning to `CCCC(C(=O)OCC)C(C)OC(=O)OCC` (stereo not given), the growth is 101% (inactive).

For the compound `[2H]c1nc(Nc2ncc(F)c(-c3cc(F)c4nc(C)n(C(C)C)c4c3)n2)c([2H])c([2H])c1CN1CCN(CC)CC1`, the growth is 90.1% (inactive).

For `COc1cccc(-c2nc(-c3ccc(NC(=O)C(C)C)cc3)[nH]c2-c2ccnc(Br)c2)c1`, the growth was 26.4% (inactive).

Consider `Cc1ccc(C(=O)Nc2cccc(F)c2)cc1NC(=O)C1(c2ncnc3[nH]ccc23)CC1`, for which the growth was 85.8% (inactive).

Take `COc1ccc(Cn2c(Br)c3c(c2Br)-c2nc(NC(=O)c4ccc(OC)cc4)sc2CC3)cc1`: the growth was 83.5% (inactive).

As for `CCN(CC)c1ccc2cc(C(Nc3ccc(Br)c(C(F)(F)F)c3)c3nnnn3C(C)(C)C)c(=O)oc2c1` (stereo not given), the growth was 118% (inactive).

As to `CCOC(=O)c1sc(-c2ccc(OS(=O)(=O)C[C@]34CCC(CC3=O)C4(C)C)c(C=O)c2)nc1C`, the growth is 3.2% (active).

`CC(C)(C)C(=O)OCOP(=O)(OCOC(=O)C(C)(C)C)C1CCCN(OC(=O)c2ccccc2)C1=O` (stereo not given): the growth is 29.6% (inactive).

For `C=C(C)[C@@H]1CC[C@]2(C(=O)O)CC[C@]3(C)[C@H](CC[C@@H]4[C@@]5(C)C[C@@H](CC#Cc6ccccc6)C(=O)C(C)(C)[C@@H]5CC[C@]43C)[C@@H]12`, the growth is 19.8% (inactive).

As to `COc1ccc(COc2ccc(/C=C3\C(=O)Nc4ccccc43)cc2OC)cc1`, the growth was 100% (inactive).

On to `CN1CCN(CCCOc2ccc3nc(Nc4ccc(C(F)(F)F)c(Cl)c4)ccc3c2)CC1`, for which the growth is 30% (inactive).

As to `Cc1c(O)cc(-c2cnc(N/N=C/c3ccccc3)s2)c(O)c1C`, the growth is 61.6% (inactive).

On to `O=C(Cn1cc(CO)nn1)Nc1nc2ccccc2s1`, for which the growth was 101% (inactive).

Regarding `CCOC(=O)/C(C)=C\c1ccc(OC)c(OC)c1`, the growth was 103% (inactive).

Take `CN(CCCCCl)P(=O)(OCc1ccc([N+](=O)[O-])o1)C(F)(F)c1ccc(CC(=O)NC[C@@H](O)/C=C\[C@@H](O)[C@H](CO)Cc2ccccc2)cc1` (stereo not given in full): the growth is 55% (inactive).

Turning to `NS(=O)(=O)Oc1ccc2c(ccn2C(=O)C23CC4CC(CC(C4)C2)C3)c1`, the growth is 90.8% (inactive).

Take `Nc1nc(-c2cc3c(cc2Cl)NC(=O)/C3=C/c2ccc(Cl)cc2)cs1`: the growth is -14% (active).

In the case of `CCOP(=O)(OCC)OC[C@]12CC[C@@H](C)[C@H](C)C1C1=CC[C@@H]3[C@@]4(C)CCCNC(C)(C)[C@@H]4CC[C@@]3(C)[C@]1(C)CC2` (stereo not given in full), the growth is -51% (active).

For `COc1ccccc1N1C(=O)/C(=C/C2=Cc3ccccc3OC2)SC1=S`, the growth is 95% (inactive).

As for `Cc1cccc2cc(/C=C/C(=O)/C=C/c3ccc(Cl)cc3)c(=O)[nH]c12`, the growth was 61.7% (inactive).

As to `COc1ccc(OC)c(-c2cc(-c3ccc(Cl)cc3)c3c(N)c(C(=O)c4ccc(Cl)cc4)sc3n2)c1`, the growth is 117% (inactive).

In the case of `CC1(C)CCC(=NNC(N)=S)CC1`, the growth is 103% (inactive).

Consider `O=C(N/N=C/c1ccc([N+](=O)[O-])o1)c1[nH]c2ccc(Br)cc2c1-c1ccccc1`, for which the growth is 24.8% (inactive).

As for `Cc1ccc(NC(=S)NNC(=S)Nc2ccc(C)cc2)cc1`, the growth was 99.3% (inactive) and 34% (inactive).

Turning to `CC(=O)OCCC(C)CCC=C(C)C` (stereo not given), the growth was 122% (inactive).

In the case of `Cn1cc(-c2nnc(N)nc2-c2c[nH]c3ccc(F)cc23)c2cc(Br)ccc21`, the growth was -33.4% (active).

Turning to `COc1ccc(/C=C/C(=O)c2cc3c(N)c(C(=O)Nc4ccccc4C)sc3nc2C)cc1`, the growth was 16.3% (inactive).

On to `Cc1ccc(NC(=O)/C=C/c2ccccc2)c(C(N)=O)c1`, for which the growth was 22.5% (inactive).

Turning to `NCCn1cc(-c2nc(-c3c[nH]c4ncccc34)cs2)c2ccccc21`, the growth is 40.5% (inactive).

As for `CCC(C)(C)c1ccc(OCCCCCCN2CCN(c3ccc(C)c(Cl)c3)CC2)cc1`, the growth is 47.1% (inactive).

On to `O=C(Nc1ccc(F)cc1F)c1cc(Cl)ccc1O`, for which the growth was -4.07% (active).
